# Reference: paper PMC5540273 (PLoS ONE, 2017)
# Where two headings read alike, the source gives them in different places.
# Columns and labels:
# Details in all cases: n = 1
# SIK2 = tested on: SIK2
# SIK = tested on: SIK
# SLK = tested on: SLK
# SNARK = tested on: T1, SNARK
# T1 construct: gene NUAK2
# SNRK = tested on: SNRK
# SRC = tested on: SRC
# SRMS = tested on: SRMS
# SRPK1 = tested on: SRPK1
# SRPK2 = tested on: SRPK2
# SRPK3 = tested on: SRPK3
# [1] = concentration: 1 μM, replicates: in singlicate
# 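Note: KINOMEscan kinase panel screen.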
SMILES,%Inh (SIK2; [1]) [%],%Inh (SIK; [1]) [%],%Inh (SLK; [1]) [%],%Inh (SNARK; [1]) [%],%Inh (SNRK; [1]) [%],%Inh (SRC; [1]) [%],%Inh (SRMS; [1]) [%],%Inh (SRPK1; [1]) [%],%Inh (SRPK2; [1]) [%],%Inh (SRPK3; [1]) [%],%Inh (SIK2; 1 µM) [%],%Inh (SIK; 1 µM) [%],%Inh (SLK; 1 µM) [%],%Inh (SNARK; 1 µM) [%],%Inh (SNRK; 1 µM) [%],%Inh (SRC; 1 µM) [%],%Inh (SRMS; 1 µM) [%],%Inh (SRPK1; 1 µM) [%],%Inh (SRPK2; 1 µM) [%],%Inh (SRPK3; 1 µM) [%]
Cc1nnc(-c2ccc3occ(-c4ccc(S(C)=O)cc4)c3c2)[nH]1 (centres unmarked),19,7,50,11,0,9,0,27,0,0,–,–,–,–,–,–,–,–,–,–
Cc1ccc(NC(=O)Nc2cccc(C(F)(F)F)c2)cc1 [GSK955403],–,–,–,–,–,–,–,–,–,–,0,0,5,0,0,15,0,17,5,0
Fc1cc(Cl)ccc1Nc1ccnc2cc(I)ccc12 [GW551191],49,29,0,0,0,0,0,7,0,8,–,–,–,–,–,–,–,–,–,–
COc1cc2nccc(Nc3ccc(NC(=O)c4ccc(C)cc4)c(O)c3)c2cc1OC.Cl [GW440132],0,16,44,0,0,20,71,18,0,0,–,–,–,–,–,–,–,–,–,–
COc1cc2ncn(-c3cc(OCC4CCCO4)c(C(N)=O)s3)c2cc1OC (centres unmarked) [GSK204607],93.5,0,96.3,39,0,0,0,28,11,0,–,–,–,–,–,–,–,–,–,–
COc1cc(Nc2nccc(N3CCC(NC(=O)Nc4cc(C)ccc4C)C3)n2)cc(OC)c1OC (centres unmarked) [GSK1379762],6,0,23,23,0,24,0,53,0,29,–,–,–,–,–,–,–,–,–,–
CC1=C(C(=O)Nc2cc3cn[nH]c3cc2F)C(c2ccc(C(F)(F)F)cc2)CC(=O)N1 (centres unmarked) [GSK429286],0,0,1,80,0,0,0,0,0,0,–,–,–,–,–,–,–,–,–,–
Cn1cncc1-c1ccc2ncnc(Nc3ccc(OCc4ccccc4)cc3)c2c1 [GW320571],13,6,19,0,86,2,0,0,0,25,–,–,–,–,–,–,–,–,–,–
O=C(Nc1n[nH]c2nc(-c3nccs3)c(Br)cc12)C1CC1 [SB-742251],0,6,0,0,0,0,0,19,21,0,–,–,–,–,–,–,–,–,–,–
Cl.Oc1ccc(-c2nc(-c3ccccc3)[nH]c2-c2ccncc2)cc1 [SB-428218],0,0,28,0,5,33,7,0,0,3,–,–,–,–,–,–,–,–,–,–
Cc1cccc(-c2cc(Nc3ccncc3)c3ccccc3n2)n1 [GSK223675],0,0,0,0,0,0,0,5,0,0,–,–,–,–,–,–,–,–,–,–
COc1cc2ncnc(Nc3ccc4nc(-c5ccccc5)[nH]c4c3)c2cc1OC.Cl [GW282450],2,0,30,0,0,0,0,3,0,17,–,–,–,–,–,–,–,–,–,–
CN1C(=O)C(Nc2ccc(Cl)c(C(=O)O)c2)=C(c2ccc(Cl)cc2)C1=O [SB-404290],0,0,13,8,0,0,19,20,12,15,–,–,–,–,–,–,–,–,–,–
CCn1c(-c2cccnc2O)nc2cnccc21 [SB-736715],0,0,0,0,0,0,0,0,0,20,–,–,–,–,–,–,–,–,–,–
Cc1c(O)cccc1Nc1ccnc2ccc(C(F)(F)F)cc12.Cl [GW466413],0,0,8,0,0,79,1,21,0,0,–,–,–,–,–,–,–,–,–,–
CC(C)(C)c1ccc(C(=O)Nc2cn3cc(Cl)ccc3n2)cc1,0,4,24,0,0,0,0,0,0,0,–,–,–,–,–,–,–,–,–,–

SMILES,%Inh (SIK2; [1]) [%],%Inh (SIK; [1]) [%],%Inh (SLK; [1]) [%],%Inh (SNARK; [1]) [%],%Inh (SNRK; [1]) [%],%Inh (SRC; [1]) [%],%Inh (SRMS; [1]) [%],%Inh (SRPK1; [1]) [%],%Inh (SRPK2; [1]) [%],%Inh (SRPK3; [1]) [%],%Inh (SIK2; 1 µM) [%],%Inh (SIK; 1 µM) [%],%Inh (SLK; 1 µM) [%],%Inh (SNARK; 1 µM) [%],%Inh (SNRK; 1 µM) [%],%Inh (SRC; 1 µM) [%],%Inh (SRMS; 1 µM) [%],%Inh (SRPK1; 1 µM) [%],%Inh (SRPK2; 1 µM) [%],%Inh (SRPK3; 1 µM) [%]
CC(=O)Nc1nc2cnc(Nc3cc(NC(=O)c4cccc(CCC#N)c4)ccc3C)nc2s1,0,16,14,9,33,18,0,17,22,0,–,–,–,–,–,–,–,–,–,–
O=C1NC(=O)C(N2CCc3ccccc32)=C1c1ccccc1Cl [SB-373598],6,0,29,11,1,18,98.3,0,0,33,–,–,–,–,–,–,–,–,–,–
Cc1ccc(-c2cc(-c3c[nH]nc3-c3ccccn3)ccn2)cc1 [GW684088],0,0,0,0,0,0,9,13,52,0,–,–,–,–,–,–,–,–,–,–
Cc1ccccc1-n1cnc2c(N)ncnc21 [SKF-97510],0,0,100,0,0,13,0,0,0,0,–,–,–,–,–,–,–,–,–,–
Nc1nc(-c2nccs2)c(-c2ccnc3ccccc23)s1 [GW693542],0,0,9,8,0,0,0,20,0,31,–,–,–,–,–,–,–,–,–,–
COc1ccc(CNC(=O)NC2CCN(c3ccnc(Nc4cc(OC)c(OC)c(OC)c4)n3)C2)cc1 (centres unmarked) [GSK1379748],0,0,0,25,0,14,0,11,31,0,–,–,–,–,–,–,–,–,–,–
Nc1ncnc2[nH]c(-c3ccccc3)nc12 [AH5015],5,0,14,3,100,29,2,12,0,0,–,–,–,–,–,–,–,–,–,–
Cc1cccc(-c2nc(C)cc(Nc3ccncc3)n2)n1 [GSK257997],0,0,42,4,0,0,0,35,0,11,–,–,–,–,–,–,–,–,–,–
Fc1cc(Cl)ccc1Nc1ccnc2cc(-c3ccc(CN4CCCCC4)o3)ccc12 [GW560116],22,9,0,0,0,90.8,0,0,35,0,–,–,–,–,–,–,–,–,–,–
COc1ccccc1CNC(=O)c1cc(C(=O)c2ccccc2C)c[nH]1 [GSK364507],0,14,5,0,0,0,0,26,0,0,–,–,–,–,–,–,–,–,–,–
CS(=O)(=O)c1ccc(-c2c(-c3ncn[nH]3)sc(N3CCOCC3)c2C#N)cc1,0,39,3,0,7,0,0,0,0,0,–,–,–,–,–,–,–,–,–,–
Clc1cc(Cl)cc(Nc2ccnc(Nc3cc(Cl)cc(Cl)c3)n2)c1 [GSK175726],0,8,8,10,0,49,11,0,0,0,–,–,–,–,–,–,–,–,–,–
CCCc1ccc(S(=O)(=O)NC2CCN(c3ccnc(Nc4ccc(F)cc4)n3)C2)cc1 (centres unmarked) [GSK1379715],0,0,0,0,0,48,0,0,17,6,–,–,–,–,–,–,–,–,–,–
CC(C)(C)c1ccc(C(=O)Nc2cn3cc(-c4cccnc4)ccc3n2)cc1,25,22,19,5,20,3,0,15,0,0,–,–,–,–,–,–,–,–,–,–
Cc1cccc(-c2nc(Nc3cccc(C(N)=O)c3)c3ccccc3n2)n1 [GW876019],63,14,14,0,0,0,33,17,23,4,–,–,–,–,–,–,–,–,–,–
Cl.c1ccc(-c2n[nH]cc2-c2ccnc(-c3ccc(CN4CCOCC4)cc3)c2)nc1 [GW776245],0,23,0,0,0,15,0,0,0,41,–,–,–,–,–,–,–,–,–,–
